# NadD block: inhibitors of Staphylococcus aureus NadD | purified NadD enzyme, colorimetric absorbance read-out | inhibition, % at 20 µM | 360,000 compounds, 0.78% hits | AID 602399; in the data active = inhibition above about 26%
# ATG4B inh: inhibitors of human ATG4B cysteine protease; Q9Y4P1; inhibition, % at 8.33 µM; ATG4B cleavage of LC3-PLA2, NBD-HPC fluorescence, 1 h; 340,000 compounds, 0.51% hits; in the data active = inhibition above about 40%
# Target sequence (Q9Y4P1 whole entry, looked up): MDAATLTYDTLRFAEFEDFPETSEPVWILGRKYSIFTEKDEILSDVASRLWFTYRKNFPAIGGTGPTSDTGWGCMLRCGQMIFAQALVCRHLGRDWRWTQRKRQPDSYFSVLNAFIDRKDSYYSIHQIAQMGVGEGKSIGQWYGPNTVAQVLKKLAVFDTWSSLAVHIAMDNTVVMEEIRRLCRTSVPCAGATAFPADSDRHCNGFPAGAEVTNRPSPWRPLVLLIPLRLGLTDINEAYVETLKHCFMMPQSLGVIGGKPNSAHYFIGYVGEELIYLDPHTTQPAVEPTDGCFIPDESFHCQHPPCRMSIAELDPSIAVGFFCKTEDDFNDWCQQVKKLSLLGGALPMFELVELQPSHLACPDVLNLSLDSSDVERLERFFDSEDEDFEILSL
# SUMO Mot1 rescue: inhibitors of SUMOylation pathway: yeast Mot1-301 growth rescue | S. cerevisiae Mot1-301 growth rescue, ATP luminescence, 38.5C; percent above DMSO median, 100 means doubled | growth rescue, % at 18.8 µM | 320,000 compounds, 1% hits;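 active = every valid replicate shows activation above 250% relative to neutral control wells; inactive = the rest, any valid replicate at or below 250%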
# FAS TE block: blocks the thioesterase domain of human fatty acid synthase. P49327. recombinant FAS-TE, OMFH fluorogenic substrate, fluorescence endpoint. inhibition, % at 15 µM. 360,000 compounds, 0.67% hits;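 active = compounds whose normalised, plate-corrected inhibition of enzyme fluorescence in the single-dose primary screen is 50% or more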
# Calb FLC: C. albicans growth modulation with fluconazole; AID 1979; C. albicans CaCi-2 (fluconazole-resistant clinical isolate) + fluconazole, Alamar Blue growth, 48 h; 300,000 compounds, 0.57% hits; growth inhibition, % (no concentration beside the values);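 active = growth inhibition above about 58% in most replicates, limit read from the data, passing the limit was not always enough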;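 also: all wells also contain fluconazole at 8 µg/ml as a sub-toxic cotreatment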
# ATG4B confirm: ATG4B (human) inhibition, single-dose confirmed. shares compounds with ATG4B inh. ATG4B protease fluorescent substrate cleavage assay. inhibition, % at 8.33 µM. 320 compounds, 92% hits; in the data active = inhibition above about 39%
# PLA2 counter: PLA2 (human) inhibition in ATG4B counter-screen; shares compounds with ATG4B inh; purified PLA2, NBD-C6-HPC fluorescence, 45 min; inhibition, % at 8.33 µM; 1,600 compounds, 66% hits; AID 588402; in the data active = inhibition above about 50%
# Target sequence (P04054 whole entry, looked up): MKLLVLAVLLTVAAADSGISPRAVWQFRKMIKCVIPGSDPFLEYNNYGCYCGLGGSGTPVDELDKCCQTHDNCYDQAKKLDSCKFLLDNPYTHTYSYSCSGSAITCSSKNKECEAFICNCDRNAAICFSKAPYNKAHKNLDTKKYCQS
# Hits are given with their value; i = inactive; ? = inconclusive; nt = no result given. The list is not random: actives were taken first. Their share in the collection is about 3.1%.
SMILES,NadD block,ATG4B inh,SUMO Mot1 rescue,FAS TE block,Calb FLC,PLA2 counter,others
C=CCn1c(SCc2cc(C(C)=O)ccc2OCC)nc2ccccc2c1=O,i,49.8,i,i,i,i,ATG4B confirm=51.8
Cc1noc(C)c1CSc1nc2ccccc2c(=O)n1-c1ccc(F)cc1F,i,59,i,i,i,67,
CC(NC(=O)COc1ccccc1-c1ccccc1)c1ccccc1 (stereo not given),i,42,i,i,?,52,
Cc1ccccc1-n1nnnc1SCC(=O)NCC1(N2CCOCC2)CCCCC1,i,i,i,i,nt,nt,
COc1ccc(C(=O)On2c(-c3ccc(Br)cc3)nc3ccccc3c2=O)cc1,i,55.9,nt,i,104.0,65.5,
CC(C#N)Sc1ncnc2sc3c(c12)CCC3 (stereo not given),i,49.2,i,i,i,i,
COc1ccc(-n2c(SC(CN3CCCCC3)CN3CCCC3=O)nc3ccccc3c2=O)cc1 (stereo not given),i,62.6,i,i,i,66.6,
O=C(CC1(O)C(=O)Nc2ccccc21)c1ccc(-n2cccc2)cc1 (stereo not given),i,i,i,i,i,nt,
N=C1/C(=C\c2ccc(OC(=O)c3ccco3)cc2)C(=O)N=C2SC(N3CCCCC3)=NN12,i,i,i,i,i,nt,
CN1C(=O)C(c2nnc(Nc3cccc4ccccc34)s2)C2CC1(C)Oc1ccccc12 (stereo not given),i,88.8,i,i,nt,91.1,
O=C1NC[C@H](Cc2ccccc2)N(C[C@@H]2CCCN2C[C@H](Cc2ccccc2)N2C[C@H](Cc3ccccc3)N(CC3CCCCC3)C(=O)C2=O)C1=O,i,nt,nt,i,nt,nt,
COc1ccc(CNC(=O)[C@H](C)NC(=O)C2CCN(S(=O)(=O)c3ccccc3)CC2)cc1,i,i,i,i,i,nt,
CCc1cccc(CC)c1-n1c(SCC(=O)N2CCc3ccccc3C2)nnc1-c1cccnc1,i,68,i,i,i,63,
O=C(O)c1cnc(-c2ccccc2)nc1Sc1cccc(Cl)c1,i,i,i,i,i,nt,
CCCOc1cccc(C(=O)N/N=C/c2coc3ccccc3c2=O)c1,i,42.8,i,i,108.4,73.8,
COC(=O)CNC(=O)COC(=O)/C=C/c1cccs1,i,i,i,i,?,nt,
O=C(c1cc(-c2ccccc2)on1)N1CCc2ccccc2C1,i,40.6,i,i,i,51.6,
Cc1ccccc1NC1=C/C(=N\S(=O)(=O)c2ccc(C(=O)O)cc2)c2ccccc2C1=O,i,59.3,i,i,i,i,ATG4B confirm=i
Clc1cccc(-c2nc(NCc3cccnc3)c3ccccc3n2)c1,i,64,i,i,i,70,
NC1=NC(=O)C2(COC(c3cccnc3)OC2)S1 (stereo not given),i,i,i,i,i,nt,
Cc1cc(Br)c(OCc2ccc(C(=O)N/N=C3\CC4CC=CC34)cc2)c(Br)c1 (stereo not given),i,48,i,i,i,i,
CCS(=O)(=O)N1Cc2ccccc2CC1C(=O)Nc1nnc(SCc2c(Cl)cccc2Cl)s1 (stereo not given),i,73.8,i,i,i,64.0,
CN(c1ccccc1)C1CCCCC1NS(=O)(=O)c1ccc(Cl)cc1 (stereo not given),i,57,i,i,i,64,
Cc1ccc([C@@H]2CC=C(C(=O)O)[C@H](c3ccccc3)N2S(=O)(=O)c2ccccc2C)cc1,i,i,nt,i,nt,nt,
COCCNC(=O)C1(C)CCN(C(=O)C2(c3ccc(Cl)cc3)CCCC2)C1 (stereo not given),i,nt,nt,i,nt,nt,
SMILES,NadD block,ATG4B inh,SUMO Mot1 rescue,FAS TE block,Calb FLC,PLA2 counter,others
COC(=O)C1=C(C)N(Cc2ccccc2)C(=NCc2cccc(C(F)(F)F)c2)N[C@H]1c1cccc(F)c1,i,i,i,i,?,nt,
Cc1ccc(C)c(OCC(=O)N2CCN(c3ncccn3)CC2)c1,i,i,i,i,nt,nt,
Cc1ccccc1Oc1cc(NC(=O)Cn2cnc([N+](=O)[O-])c2)cc([N+](=O)[O-])c1,i,i,i,i,i,nt,
Oc1ccccc1-c1cc(-c2ccccc2Cl)[nH]n1,i,56.4,i,i,i,68.0,
Cc1ccc(NC(=O)c2cc(NC(=O)CCC(=O)O)ccc2N2CCCCC2)cc1,i,46,i,i,i,i,
CC1=Nc2cc(C(=O)N3CCCCC3)ccc2Sc2ccc(C)cc21,i,52,i,i,i,i,
Cc1ccc(NC(=O)c2cc(S(=O)(=O)N3CCCC3)c[nH]2)c(C)c1,i,i,i,i,i,nt,
O=C(NCc1cccc(C(F)(F)F)c1)N1CCN(C(=O)c2ccccc2)CC1,i,56,i,i,nt,61,
Cc1cccc(N2C(=O)CC(Sc3nc(C)cc(C)n3)C2=O)c1 (stereo not given),i,i,i,i,i,nt,
CCOC(=O)c1ccc(NC(=O)C2CCN(C(=O)c3ccc(OC)c(OC)c3)CC2)cc1,i,i,nt,i,i,nt,
Cc1ccc(C(CC(=O)O)NC(=O)c2ccc(S(=O)(=O)N3CC(C)OC(C)C3)cc2)cc1 (stereo not given),i,i,i,i,nt,nt,
CN(C)CCCNC(=S)N(CCCN(C)C)Cc1cc2cc3c(cc2[nH]c1=O)OCO3,i,i,i,i,i,nt,
COc1ccc(CCNc2ccc(N3C(=O)CC(C)C3=O)cc2[N+](=O)[O-])cc1OC (stereo not given),i,i,i,i,i,nt,
COc1ccc(-n2ccnc2SCC(=O)NC2CCCC2)cc1,i,i,i,i,nt,nt,
S=C(NCc1cccs1)Nc1cccc(Cl)c1Cl,i,52,i,i,i,52,
COc1ccc(NC(=O)COc2ccc3c(C)cc(=O)oc3c2)cc1S(=O)(=O)N1CCCCC1,i,i,i,i,i,nt,
COc1ccc(C(C)=O)cc1CSc1nc2ccccc2c(=O)n1-c1ccccc1C,i,52.8,i,i,i,81.3,
O=C(CSc1nnc(-c2ccccc2O)o1)Oc1ccc(Br)cc1,i,i,i,i,i,nt,
C=CCNC(=O)COc1cc(C)cc(C)c1C,i,i,i,i,i,nt,
CCOC(=O)c1c(NC(=O)C2C3C=CC(C3)C2C(=O)O)sc2c1CCC(CC)C2 (stereo not given),i,i,i,i,i,nt,
Cc1cc(F)ccc1NC(=O)c1ccc(NS(=O)(=O)c2cccs2)cc1,i,nt,nt,i,nt,nt,
C/C(CCc1oc2ccc(Cl)cc2c1-c1ccc(C)o1)=N\O,i,45.9,i,i,i,71.3,
COCCNc1nc(CSc2ccccc2)nc2sc(C)c(C)c12,i,46,i,i,i,i,
CCn1cc([N+](=O)[O-])c(C(=O)N2N=C(c3ccc(O)c(OC)c3)CC2c2ccccc2O)n1 (stereo not given),i,i,i,i,i,nt,
CC1CC(C)(C)OC(c2ccc(C(C)C)cc2)O1 (stereo not given),i,i,nt,i,nt,nt,
